Test results from PubChem BioAssay (NCI).
Compounds without any hit were thinned out: in the full panel of roughly 83,000, 20% have a hit.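 Cell lines were cultured in 96-well plates, exposed to a single compound concentration, and assessed for percent growth 48 hours later.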 Unmarked numbers belong to inactive results. Calls of active or inactive are those of the source. The calls were made as follows: active = growth percent below 10; inactive = the rest.

Legend:
Test in all cases: NCI-60 one-dose screen, 48 h (100 = growth as untreated, 0 = no growth, -100 = all killed)
Settings in all cases: 10 µM unless noted
[1] = test system: BT-549 breast
[2] = test system: MDA-MB-435 melanoma
[3] = test system: SW-620 colon
[4] = test system: MCF7 breast
[5] = test system: HCT-116 colon
[6] = test system: HCC-2998 colon
[7] = test system: KM12 colon

SMILES	growth [1]	growth [2]	growth [3]	growth [4]	growth [5]	growth [6]	growth [7]
COC(=O)[C@]1(CCSC)N[C@H](c2cn(-c3ccccc3)nc2C)[C@@H]2C(=O)N(c3ccccc3)C(=O)[C@@H]21	95.5%	106%	107%	98.5%	98.3%	95.2%	107%
Oc1[nH]c2ccccc2c1/C=c1/ccc2c(c1)N=C(c1cc(F)cc(F)c1)N=2	40.4%	25.2%	36.4%	25.1%	28.7%	81.1%	34%
O=C(Nc1cccc2ccccc12)c1cc2c(cc1Br)OCO2	61%	111%	100%	79.9%	236%	97.3%	103%
O=C1C2C3C=CC(O3)C2C(=O)N1Nc1ccccc1 (stereo unspecified)	108%	96.9%	108%	98.9%	106%	102%	115%
CC(C)[C@]12O[C@H]1[C@@H]1O[C@]13[C@]1(O[C@H]1C[C@H]1C4=C(CC[C@@]13C)C(=O)OC4)[C@@H]2OC(=O)CN(C)C	-18.2% (active)	-76.4% (active)	0.523% (active)	18.1%	4.59% (active)	-37.2% (active)	2.83% (active)
COc1ccc(-c2c(-c3cc(OC)c(OC)c(OC)c3)noc2N)cc1	13.2%	-6.19% (active)	21.7%	17.1%	8.77% (active)	17.4%	7.28% (active)
C/C(=C\CCc1ccsc1)CC/C=C(\C)CCCN1CCN(CCO)CC1	30.1%	41%	-11.4% (active)	26.3%	26%	19.8%	27.1%
C=C1c2c(C)nn(-c3ccc(C#CCOC4OC(CO)C(O)C(O)C4O)cc3)c2N(C)C23C[C@H]1C1(C)c4c(C)nn(-c5ccc(C#CCOC6OC(CO)C(O)C(O)C6O)cc5)c4N(C)C(C)(C[C@H]12)C3 (stereo partly specified)	3.47% (active)	0.0883% (active)	11.6%	-0.735% (active)	0.942% (active)	-3.04% (active)	-23.3% (active)
O=C1C(=O)c2ccc(Br)cc2-c2cc(Br)ccc21	63%	20.5%	-1.44% (active)	0.468% (active)	-71.9% (active)	87%	73.1%
COc1cc(C2NC(c3ccc(Cl)cc3)C(C)/C(=N/NC(N)=S)C2C)cc(OC)c1OC (stereo unspecified)	111%	107%	106%	90.3%	73.1%	126%	88.6%
O=C1CN(CO)C(=O)CN1CO	113%	103%	95.9%	101%	103%	104%	105%
COc1ccc2[nH]cc(/C=C3/C(=O)Nc4ccc(Cl)cc43)c2c1	40.9%	22.9%	53.7%	40.7%	13.5%	43.9%	3.07% (active)
COc1cc2c(cc1OC)C1CCN3C(=O)CCC3N1CC2 (stereo unspecified)	107%	113%	106%	103%	109%	101%	109%
COc1ccc2nc3cc(Cl)ccc3c(Nc3cc(C(C)C)c(O)cc3C)c2c1	57%	30.8%	21.8%	15.5%	1.48% (active)	37.5%	8.35% (active)
Cn1cnc([N+](=O)[O-])c1S(=O)(=O)Oc1ccc(Cl)cc1	103%	78.8%	-31% (active)	63.7%	-32.1% (active)	83.1%	84.9%
c1cncc(CNc2ccccc2-c2nnc(Nc3ccc4c(c3)OCO4)o2)c1	39.2%	-28% (active)	30.6%	9.29% (active)	8.54% (active)	20.1%	3.86% (active)
Cc1nn(-c2ccccc2)c(Cl)c1C(CC(=O)c1ccc(Cl)cc1)CC(=O)c1ccc(Cl)cc1	85.6%	90.9%	96.4%	92.7%	75.4%	99.1%	86.1%
S=C1SCN(Cc2ccccc2)CN1Cc1ccco1	102%	37.8%	41.7%	18.2%	25.5%	103%	58.2%
NNC(=O)NO	99%	108%	103%	94%	101%	99.9%	98.2%
COC1=CC(c2ccc[nH]2)=N/C1=C\c1[nH]c(C)c(C(=O)CCC(=O)Oc2ccc3c(c2)CCC2C3CC[C@]3(C)C(=O)CC[C@@H]23)c1C (stereo partly specified)	70.2%	93.7%	27.9%	50.2%	20.3%	79.8%	53.6%
O=C1NCN(c2ccccc2)C12CCN(CCCC(c1ccc(F)cc1)c1ccc(F)cc1)CC2	61.6%	47.7%	77%	37.8%	30.1%	15.9%	76.3%
COc1cccc(-c2nnc(N)o2)c1	87.4%	105%	103%	101%	100%	83.3%	106%
O=C(Nc1ccc(OCc2nnc(-c3ccccc3)o2)c(F)c1)Nc1ccc(Cl)c(C(F)(F)F)c1	68.3%	27.5%	17.6%	8.14% (active)	9.64% (active)	14.4%	1.65% (active)
